{"source": "PubChem BioAssay AID463190", "about": "(Sanford-Burnham Center for Chemical Genomics, 2010)", "note": "About 7,300 (2.2%) of roughly 330,000 compounds were called active.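 Rule for the calls: active = inhibition of at least 40%; inactive = the rest.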 The list comes from a sample in which actives are over-represented; it also holds similar structures and randomly drawn compounds.", "data": [{"assay": "growth inhibitors of tim10-1 mutant yeast, primary screen, luminescence, uHTS (AID 463190);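 note: mutant grown at 25 °C; 0% = DMSO wells with yeast and 100% = wells holding no yeast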", "details": "S. cerevisiae tim10-1 ts strain growth, BacTiter-Glo, 24 h; at 20 µM; active compounds read high", "values": [{"smiles": "O=C(NCCc1ccccc1)Oc1ccc(Cl)cc1", "inhibition": "13.9% (inactive)"}, {"smiles": "Cc1nc(NC(=O)C2CCCCC2)sc1C", "inhibition": "25.4% (inactive)"}, {"smiles": "CCN(C(=O)COC(=O)c1ccccc1O)c1cccc2ccccc12", "inhibition": "24.2% (inactive)"}, {"smiles": "COc1ccc(CNC(=O)[C@@H]2CC=C[C@@H]3CCN(C4CC4)C(=O)[C@@H]32)cc1", "inhibition": "6.25% (inactive)"}, {"smiles": "CC(=O)c1cccc(NC(=O)C2COc3ccccc3O2)c1", "note": "(stereo not drawn)", "inhibition": "6.4% (inactive)"}, {"smiles": "O=S(=O)(NCc1ccc2c(c1)OCO2)c1cccc2nsnc12", "inhibition": "1.8% (inactive)"}, {"smiles": "CNC(=O)c1csc(Cc2c(Cl)sc3ccc(Cl)cc23)n1", "inhibition": "41.4% (active)"}, {"smiles": "CC(C)(C)NC(=O)NC(=O)COC(=O)CCC1CCCCC1", "inhibition": "40.3% (active)"}, {"smiles": "CN1CN(C)c2ccc([N+](=O)[O-])c3cccc1c23", "inhibition": "9.35% (inactive)"}, {"smiles": "COc1ccc(NC(=O)C2COc3ccccc3O2)cc1", "note": "(stereo not drawn)", "inhibition": "21.5% (inactive)"}, {"smiles": "CCc1ccc(S(=O)(=O)N/N=C\\c2ccc([N+](=O)[O-])o2)cc1", "inhibition": "30.4% (inactive)"}, {"smiles": "S=C(Nc1cccc(Cl)c1)Nc1ccc2c(c1)OCCO2", "inhibition": "32.9% (inactive)"}, {"smiles": "CCN1C(=O)[C@@H]2[C@@H](c3ccc(-c4cccc(Cl)c4)cc3)N3CCC[C@@]3(C(=O)OC)[C@@H]2C1=O", "inhibition": "30.1% (inactive)"}, {"smiles": "CCC(=O)Nc1nnc(S(=O)(=O)N(CC(C)C)c2ccccc2)s1", "inhibition": "-0.846% (inactive)"}, {"smiles": "CCOC(=O)c1ccc(NNC(C)=O)c([N+](=O)[O-])c1", "inhibition": "9.84% (inactive)"}, {"smiles": "C/C(=N\\NC(=O)CNc1cccc2ccccc12)c1ccc(Br)s1", "inhibition": "41.9% (active)"}, {"smiles": "COC(=O)c1ccc(COc2ccc(/C=C/C(=O)c3ccc(OC)c(CSCC(=O)O)c3)cc2OC)cc1", "inhibition": "29.5% (inactive)"}, {"smiles": "CN1C(=O)C2(OCCCO2)c2cc(Cl)ccc21", "inhibition": "-14.9% (inactive)"}, {"smiles": "CCOc1ccc(CN2CCN(Cc3ccon3)CC2CCO)cc1", "note": "(stereo not drawn)", "inhibition": "9.62% (inactive)"}, {"smiles": "COc1ccc2oc(C(=O)OCC(=O)N(CC(C)C)c3c(N)n(Cc4ccccc4)c(=O)[nH]c3=O)c(C)c2c1", "inhibition": "-2.22% (inactive)"}, {"smiles": "COc1ccc2nc(Nc3nc4cc5c(cc4s3)OCCO5)sc2c1", "inhibition": "47.7% (active)"}, {"smiles": "COc1ccc(CCNC(=O)COC(=O)c2ccc[nH]c2=O)cc1", "inhibition": "7.85% (inactive)"}, {"smiles": "CCN1/C(=C\\c2ccc3ccccc3[n+]2CC)Sc2cc(C)ccc21", "inhibition": "65.2% (active)"}, {"smiles": "COc1ccc(C(=O)Nc2sc(C)c(C)c2CN2CCOCC2)cc1", "inhibition": "34.2% (inactive)"}, {"smiles": "COc1ccc(/C=C/C(=O)Nc2c(C)nn(C)c2C)cc1COc1ccc(Br)cc1", "inhibition": "29.4% (inactive)"}, {"smiles": "CCN(c1ccccc1)S(=O)(=O)c1ccc2[nH]c(=O)[nH]c2c1", "inhibition": "11.5% (inactive)"}, {"smiles": "COc1ccccc1-c1cnn2c(N3CCOCC3)cc(C)nc12", "inhibition": "4.69% (inactive)"}, {"smiles": "Cc1nonc1C(=O)N/N=C/c1ccc(O)cc1", "inhibition": "51.4% (active)"}, {"smiles": "Cn1nnnc1SCC(=O)NNC(=O)c1ccc(Br)cc1", "inhibition": "0.63% (inactive)"}, {"smiles": "Cc1ccc(N2C(=O)C3C4C=CC(CC4)C3C2=O)cc1Br", "note": "(stereo not drawn)", "inhibition": "6.71% (inactive)"}, {"smiles": "Nc1ccccc1SC(C[N+](=O)[O-])c1ccccc1", "note": "(stereo not drawn)", "inhibition": "48.9% (active)"}, {"smiles": "Cn1cccc1C(C#N)c1ccccc1C#N", "note": "(stereo not drawn)", "inhibition": "10.1% (inactive)"}, {"smiles": "Fc1cccc(Cl)c1CSc1ccc(-c2ccco2)nn1", "inhibition": "45.4% (active)"}, {"smiles": "Cc1nc(-c2ccc([N+](=O)[O-])cc2)c(-c2ccccc2)o1", "inhibition": "14.6% (inactive)"}, {"smiles": "Cc1ccc(NC(=O)CCC(=O)N2CCC(c3ccccc3)=N2)cc1S(=O)(=O)N1CCCCC1", "inhibition": "-15.3% (inactive)"}, {"smiles": "Fc1ccccc1-c1cc2cc3c(cc2cn1)OCO3", "inhibition": "-19.8% (inactive)"}, {"smiles": "Cc1ccc(C(=O)OC2=CC(=O)CC(C)(C)C2)cc1", "inhibition": "31% (inactive)"}, {"smiles": "COc1ccc(NC(=O)CCCNC(=O)Cn2cnc3sc4c(c3c2=O)CCCC4)cc1OC", "inhibition": "-24.1% (inactive)"}, {"smiles": "COC(=O)CNC(=O)c1cc(-c2ccncc2)nc2ccccc12", "inhibition": "13.6% (inactive)"}, {"smiles": "O=C(Nc1ccccc1)c1nnsc1S(=O)(=O)c1ccc(Cl)cc1", "inhibition": "87.7% (active)"}, {"smiles": "Cc1cc(N2C(=O)c3ccc(C(=O)NCc4ccccc4)cc3C2=O)no1", "inhibition": "11.1% (inactive)"}, {"smiles": "O=C(Nc1ccncc1)Nc1ccc(F)cc1", "inhibition": "-16.8% (inactive)"}, {"smiles": "Cc1ccc(NCc2n[nH]c(=S)n2-c2ccccc2)cc1Cl", "inhibition": "23% (inactive)"}, {"smiles": "COc1ccc(-n2c(SCC(=O)OC(C)C)nnc2-c2ccccn2)cc1", "inhibition": "34.2% (inactive)"}, {"smiles": "CCn1c(CNc2ccc(OC)cc2)nnc1SCC(=O)c1ccc(OC)cc1", "inhibition": "25.4% (inactive)"}, {"smiles": "Cc1cc(CNCc2c(C(=O)N(C)Cc3ccccc3)nc3ccccn23)nn1C", "inhibition": "10.5% (inactive)"}, {"smiles": "COc1ccc2c(c1)c(C(=O)N/N=C/c1cccs1)c(C)n2C", "inhibition": "44.8% (active)"}, {"smiles": "CCOC(=O)c1ccc(NC(=O)CS(=O)(=O)c2cn(CC)c3ccccc23)cc1", "inhibition": "14.8% (inactive)"}, {"smiles": "O=c1[nH]cnc2c1c(-c1ccccc1)cn2-c1ccc(F)cc1", "inhibition": "34.1% (inactive)"}, {"smiles": "Cc1ccc(CNC(=O)C2(C(F)(F)F)C/C(=C\\Cc3ccccc3)CCCO2)o1", "note": "(stereo not drawn)", "inhibition": "29.8% (inactive)"}, {"smiles": "C=CCC1(CC=C)CCCN1C(=O)CC1C(=O)NCCN1Cc1ccccc1OC", "note": "(stereo not drawn)", "inhibition": "7.02% (inactive)"}, {"smiles": "O=S(=O)(Nc1ccc(Oc2ncccn2)c(Cl)c1)c1ccc(F)cc1", "inhibition": "15.3% (inactive)"}, {"smiles": "Cc1cc(C)n(CCNCc2c(C(=O)N3C[C@@H](C)O[C@@H](C)C3)nc3ccc(Cl)cn23)n1", "inhibition": "5.77% (inactive)"}, {"smiles": "O=C(N/N=C\\c1cccc(Br)c1)c1ccccc1-n1cccc1", "inhibition": "57.6% (active)"}, {"smiles": "Cn1c(-c2sc3cc(C(F)(F)F)cnc3c2-c2ccccc2)n[nH]c1=S", "inhibition": "18.5% (inactive)"}, {"smiles": "O=C(CSc1ncn[nH]1)N/N=C/c1ccc(F)cc1", "inhibition": "-11.2% (inactive)"}, {"smiles": "CCc1ccccc1NC1c2ccccc2C(=O)N1c1cccnc1", "note": "(stereo not drawn)", "inhibition": "36.7% (inactive)"}, {"smiles": "CCCCC(O)(CCCC)C(=O)NN(C(=O)CCl)c1ccccc1", "inhibition": "49.5% (active)"}, {"smiles": "CCNc1nc(NCC)nc(N(C)n2cnnc2)n1", "inhibition": "13.1% (inactive)"}, {"smiles": "Cc1sc2nc(CC(N)=O)[nH]c(=O)c2c1-c1ccccc1", "inhibition": "6.26% (inactive)"}, {"smiles": "COC(=O)c1cc(OCC(=O)NC2CCCc3ccccc32)cc(C(=O)OC)c1", "note": "(stereo not drawn)", "inhibition": "11.9% (inactive)"}, {"smiles": "CC(=O)NS(=O)(=O)c1ccc2c(c1)Cc1cc(S(=O)(=O)NC(C)=O)ccc1-2", "inhibition": "-1.53% (inactive)"}, {"smiles": "Clc1ccc(Nc2ccc3ccccc3n2)cc1", "inhibition": "54.1% (active)"}]}]}
